One assay deals with FXR:RXRa (NR concentration 270 nM, RXRa partner concentration 90 nM). Description: PBM binding z-score (relative to random genomic background probes); higher = stronger binding; sequences stand for … in GC…GCGATTGACAGCGTAGAATGAAGG
The gist of the method: (§1)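 Antibodies against each partner of ligand-free nuclear receptor dimers (one per run) detected binding on custom Agilent 4×180K protein-binding microarrays after 1 h incubation. The double-stranded probes had 34-nt variable regions carrying direct-repeat seeds, single-nucleotide variants, half-site ablations and random human genomic background sequences. Binding z-scores, from regression-normalized fluorescence, use the random background probes as reference.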
In the case of CCAGACAGGTGAGAAGGGAACTCAGCCTCGATTA, the PBM binding z-score was -0.0941.

For TAGACTAGGTCATTGGGCCAGTATAGTACGCATC, the PBM binding z-score worked out at 3.51.

Consider GCGACTGGCGCAAAGCAGGTTACCATAAGGTTGG, for which the PBM binding z-score was -0.457.

For the sequence CATACTGGGCCAAAGGTCATTGATTCCAATGCTC, the PBM binding z-score stood at 5.32.

CCTAATGGGCCAAAAAGGTCATTGATGCCGATAA came in with a PBM binding z-score of 3.45.

The sequence CCTAGTTGGTCAGGAGGTCACACCCCGGATATGA gave a PBM binding z-score of 3.53.

With ACAGACAGGTGAGTGAACGTAACTCAGCTGGACG, the PBM binding z-score is -0.265.

On to TGAATGAGGTTCAAGATCAGGGAACGTGGCGTCG, for which the PBM binding z-score worked out at 0.995.

For the sequence CCGACTGGGGGAAGGTTACCATAACGCACAGCCA, the PBM binding z-score came to 0.719.

In turn, TAGCCTAGGTCAGATCGCGCCAGTATACGCTATA registered a PBM binding z-score of 1.75.

As for CGAACGAGGCCATGAGTTGATAGCAAATGCCGAT, the PBM binding z-score is -0.039.

Regarding TCTTGTAGATCAACAGAGGTTAAGAAAGTGCGCT, the PBM binding z-score turned out to be 0.849.

GCTCGGAGGACAAGGTCAGAGCCTTGTCCGTAGA returned a PBM binding z-score of 2.67.

The sequence ATCGAAAGGTCGTGAGGTGAGTATGCAGAAAGGC had a PBM binding z-score of 5.14.

On to CCTGCTAGGTCATGATCAGCTAATCTACAGTATG, for which the PBM binding z-score was found to be 3.25.

Turning to CCTCGGAGGACAACAGGTGGTCAGAGCTGCCAGA, the PBM binding z-score was -0.329.

Consider CCGAGTAGGTCATGGGGCATTCAGGCAACGGTGA, for which the PBM binding z-score was 4.82.

For the sequence CGTCAAAGTTCAAGGTAACGTACCAGAAAGCAGC, the PBM binding z-score is 6.54.

With CGAACTAGGTCACTGACAGGACAGTGAATAGTAA, the PBM binding z-score is 3.05.

CCTACTGGGCCACGAAAGGTCATTGCTTCAGTGA returned a PBM binding z-score of 3.92.

Sequence CAAACTAGATCACCGGAAGGTCAAAGTCCGCATG showed a PBM binding z-score of 3.07.

For CCTAGTTGGTCAATGTCACACACGCTATAGGTAC, the PBM binding z-score is 0.436.

Turning to CCTACTGGGCCATCACGTCATTGATATCAACGTT, the PBM binding z-score is -0.11.

For GCGACTGGGGCAAAGCAGGTTACCATAAGGTTGG, the PBM binding z-score was found to be 1.14.

The sequence TCTGCTAGGTCAACGATGGTCAGCTACTCTGCTA displayed a PBM binding z-score of 3.16.

ACAAGCAGGCCAAGGGTCACTCAAGATTAGTCCG yielded a PBM binding z-score of 2.26.

As for CCTAGCAGGCCAAGGTCACTCAAGCATTTCGCTT, the PBM binding z-score turned out to be 3.06.

The sequence TCTCGGAGGACACGAAGGTCAGACCTTTCCAGAG yielded a PBM binding z-score of 1.6.

With GTACCAAGGTGAATAGGTCGTTAATGAGTAGGCG, the PBM binding z-score is 0.719.

With TCTATTAGTTGATGGGCAACCGACGAGTCCGTTT, the PBM binding z-score turned out to be 0.353.

Turning to CGAACTAGGGCATCCAGGACAGTGAATACATTGA, the PBM binding z-score came out at 0.197.

In turn, TTACCTAGGTGAAGGTCGTTGATCCCTCTGTAGA yielded a PBM binding z-score of 2.2.

Consider CGGACTGGGGCAAGGTTACCATAACGCACAGCCA, for which the PBM binding z-score worked out at 0.491.

Consider ACTATTAGTTGACTTAGGGCAACCGTTACGACGC, for which the PBM binding z-score was determined as 0.212.

Consider CCGACTGGGGCTAAGGTTACCATACTCAGTACGA, for which the PBM binding z-score was 0.144.

Sequence AGAACGAGGGCATGCTGAGTTGATAGCAGAGTAG showed a PBM binding z-score of 0.426.

ATATGTAGGTTATCGGTTCATTCAGTTTGCGCAT came in with a PBM binding z-score of 1.28.

TCATATAGGTAAACAGTTGAAAGTCCGTAAGTTA: the PBM binding z-score amounted to 1.56.

Regarding CAAACTACGTCACCGGAAGGTCAAAGTCCGCATG, the PBM binding z-score was 3.24.

The subject of another assay is LXRa:RXRa (NR concentration 270 nM, RXRa partner concentration 90 nM). The assay is described as above. The essentials: as §1
Take CCAGACAGGTGAGAAGGGAACTCAGCCTCGATTA: the PBM binding z-score was -0.0473.

For TAGACTAGGTCATTGGGCCAGTATAGTACGCATC, the PBM binding z-score is 2.61.

With GCGACTGGCGCAAAGCAGGTTACCATAAGGTTGG, the PBM binding z-score is -0.431.

For the sequence CATACTGGGCCAAAGGTCATTGATTCCAATGCTC, the PBM binding z-score amounted to 5.39.

The sequence CCTAATGGGCCAAAAAGGTCATTGATGCCGATAA displayed a PBM binding z-score of 4.14.

With CCTAGTTGGTCAGGAGGTCACACCCCGGATATGA, the PBM binding z-score stood at 3.05.

Take ACAGACAGGTGAGTGAACGTAACTCAGCTGGACG: the PBM binding z-score is -0.366.

TGAATGAGGTTCAAGATCAGGGAACGTGGCGTCG: the PBM binding z-score stood at 0.96.

In the case of CCGACTGGGGGAAGGTTACCATAACGCACAGCCA, the PBM binding z-score came to 1.05.

Take TAGCCTAGGTCAGATCGCGCCAGTATACGCTATA: the PBM binding z-score was 0.937.

Regarding CGAACGAGGCCATGAGTTGATAGCAAATGCCGAT, the PBM binding z-score is -0.24.

TCTTGTAGATCAACAGAGGTTAAGAAAGTGCGCT yielded a PBM binding z-score of 3.72.

Sequence GCTCGGAGGACAAGGTCAGAGCCTTGTCCGTAGA came in with a PBM binding z-score of 2.08.

Turning to ATCGAAAGGTCGTGAGGTGAGTATGCAGAAAGGC, the PBM binding z-score stood at 4.02.

CCTGCTAGGTCATGATCAGCTAATCTACAGTATG registered a PBM binding z-score of 2.63.

With CCTCGGAGGACAACAGGTGGTCAGAGCTGCCAGA, the PBM binding z-score is -0.519.

Sequence CCGAGTAGGTCATGGGGCATTCAGGCAACGGTGA returned a PBM binding z-score of 3.04.

Sequence CGTCAAAGTTCAAGGTAACGTACCAGAAAGCAGC returned a PBM binding z-score of 5.59.

CGAACTAGGTCACTGACAGGACAGTGAATAGTAA had a PBM binding z-score of 2.26.

As for CCTACTGGGCCACGAAAGGTCATTGCTTCAGTGA, the PBM binding z-score worked out at 5.22.

Turning to CAAACTAGATCACCGGAAGGTCAAAGTCCGCATG, the PBM binding z-score is 3.21.

The sequence CCTAGTTGGTCAATGTCACACACGCTATAGGTAC had a PBM binding z-score of 0.678.

With CCTACTGGGCCATCACGTCATTGATATCAACGTT, the PBM binding z-score was -0.114.

In turn, GCGACTGGGGCAAAGCAGGTTACCATAAGGTTGG yielded a PBM binding z-score of 0.088.

With TCTGCTAGGTCAACGATGGTCAGCTACTCTGCTA, the PBM binding z-score was determined as 2.86.

Regarding ACAAGCAGGCCAAGGGTCACTCAAGATTAGTCCG, the PBM binding z-score is 2.92.

For CCTAGCAGGCCAAGGTCACTCAAGCATTTCGCTT, the PBM binding z-score stood at 2.72.

For TCTCGGAGGACACGAAGGTCAGACCTTTCCAGAG, the PBM binding z-score worked out at 1.26.

GTACCAAGGTGAATAGGTCGTTAATGAGTAGGCG showed a PBM binding z-score of 0.484.

Consider TCTATTAGTTGATGGGCAACCGACGAGTCCGTTT, for which the PBM binding z-score is 0.502.

For the sequence CGAACTAGGGCATCCAGGACAGTGAATACATTGA, the PBM binding z-score is -0.226.

With TTACCTAGGTGAAGGTCGTTGATCCCTCTGTAGA, the PBM binding z-score is 1.82.

For CGGACTGGGGCAAGGTTACCATAACGCACAGCCA, the PBM binding z-score was determined as 1.02.

Regarding ACTATTAGTTGACTTAGGGCAACCGTTACGACGC, the PBM binding z-score turned out to be 0.547.

Sequence CCGACTGGGGCTAAGGTTACCATACTCAGTACGA displayed a PBM binding z-score of 0.0677.

AGAACGAGGGCATGCTGAGTTGATAGCAGAGTAG came in with a PBM binding z-score of 0.131.

The sequence ATATGTAGGTTATCGGTTCATTCAGTTTGCGCAT showed a PBM binding z-score of 1.84.

In turn, TCATATAGGTAAACAGTTGAAAGTCCGTAAGTTA had a PBM binding z-score of 1.2.

The sequence CAAACTACGTCACCGGAAGGTCAAAGTCCGCATG came in with a PBM binding z-score of 3.3.

The values are drawn from the supplement of paper PMC6555819.
